High-throughput results as filed in PubChem BioAssay.
The list is not random: actives were taken first. Their share in the collection is about 3.6%.
Anthrax LF prot = blocks Bacillus anthracis lethal factor protease; multiplex microsphere protease cleavage assay, LF; actives 0.12% (n = 360,000); AID 588501; inhibition, % at 10 µM; also: plate controls were buffer without enzyme for full effect and enzyme alone for no effect
Target sequence (P15917 whole entry, looked up): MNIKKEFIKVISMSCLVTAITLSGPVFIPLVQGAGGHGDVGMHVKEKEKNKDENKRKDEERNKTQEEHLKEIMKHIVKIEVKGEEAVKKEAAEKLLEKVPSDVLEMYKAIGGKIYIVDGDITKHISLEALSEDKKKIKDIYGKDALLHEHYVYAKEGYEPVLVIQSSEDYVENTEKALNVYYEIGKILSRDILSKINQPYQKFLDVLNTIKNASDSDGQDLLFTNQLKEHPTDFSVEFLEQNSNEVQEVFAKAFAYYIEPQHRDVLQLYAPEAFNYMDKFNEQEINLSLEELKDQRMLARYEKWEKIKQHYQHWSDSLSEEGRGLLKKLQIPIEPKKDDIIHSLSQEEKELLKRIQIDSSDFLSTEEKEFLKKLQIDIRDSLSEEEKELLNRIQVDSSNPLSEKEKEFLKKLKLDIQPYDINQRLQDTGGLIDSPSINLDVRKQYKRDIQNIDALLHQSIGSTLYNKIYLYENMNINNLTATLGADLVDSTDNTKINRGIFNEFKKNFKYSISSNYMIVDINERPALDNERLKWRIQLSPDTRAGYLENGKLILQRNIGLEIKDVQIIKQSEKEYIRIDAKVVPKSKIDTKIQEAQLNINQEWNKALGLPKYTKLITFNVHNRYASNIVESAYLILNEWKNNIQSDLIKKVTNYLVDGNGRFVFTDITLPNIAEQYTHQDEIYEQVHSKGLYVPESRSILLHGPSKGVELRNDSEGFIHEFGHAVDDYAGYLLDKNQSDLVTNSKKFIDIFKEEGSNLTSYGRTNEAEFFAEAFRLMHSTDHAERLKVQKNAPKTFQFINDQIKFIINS
Bead autofluor = counter-screen for toxin protease inhibitors: compound fluorescence; compound autofluorescence counterscreen, microsphere flow cytometry; stronger effect = higher value; fluorescence intensity (test concentration not listed); actives 3.1% (n = 360,000); in the data active = fluorescence intensity above about 16000; inconclusive = no clear call, values can overlap the other calls
SARS 3CLpro inh = SARS-CoV 3CLpro protease inhibition | AID 1706 | P0C6X7 | actives 0.14% (n = 290,000) | recombinant SARS-CoV 3CLpro, quenched FRET peptide cleavage | inhibition, % at 6 µM; in the data active = inhibition above about 12%
BJeLR viability = BJeLR cell viability loss. BJeLR (HRASV12) viability, CellTiter-Glo ATP luminescence, 48 h. inhibition, % (test concentration not listed). actives 0.17% (n = 300,000). AID 1554; in the data active = inhibition above about 50%; inconclusive = no clear call, values can overlap the other calls
BoNT F protease = BoNT F light chain protease inhibition; Multiplex microsphere protease cleavage assay, flow cytometry; inhibition, % at 10 µM; actives 0.22% (n = 360,000); AID 588497; in the data active = inhibition above about 35%, passing the limit was not always enough; inconclusive = no clear call, values can overlap the other calls; also: plate controls were buffer without enzyme for full effect and enzyme alone for no effect
BoNT A protease = BoNT A light chain protease inhibition; multiplex microsphere protease substrate cleavage, flow cytometry; inhibition, % at 10 µM; actives 0.17% (n = 360,000); AID 588499; also: plate controls were buffer without enzyme for full effect and enzyme alone for no effect
An asterisk follows results filed as active; ? = inconclusive; . = no result shown. Rule as the data show it, unless noted: active = inhibition above about 30%; inconclusive = no clear call, values can overlap the other calls; inactive = below that.

SMILES | Anthrax LF prot | Bead autofluor | SARS 3CLpro inh | BJeLR viability | BoNT F protease | BoNT A protease
CC(C)(C)OC(=O)N1CC(O)CC1C(=O)OCC(=O)c1ccccc1 (stereo not given) | -1 | 3178 | 3 | -20 | 5 | 1
CCOc1ccc(Nc2nc(NCCN3CCOCC3)nc(OC)n2)cc1 | -3 | 22883* | -3 | 0 | 0 | ?
O=C(Nc1ccccc1C(=O)O)c1cc(S(=O)(=O)N2CCCCCC2)ccc1Cl | 8 | 3038 | 9 | -18 | -5 | 0
C/C(=C\C(=O)Nc1nccs1)c1ccccc1 | -4 | 17209* | -2 | -5 | -6 | ?
O=C(Nn1c(-c2ccc(F)cc2)nc2ccccc2c1=O)C1CCCCC1 | -4 | 8170 | 4 | 7 | -10 | -2
O=C(c1cc2c(s1)CCCC2)N1CCN(C(=O)C2CCCO2)CC1 (stereo not given) | -2 | 10986 | 1 | 6 | -4 | 0
COc1ccc(Cl)cc1NC(=O)CSc1nnc(CNC(=O)c2cccs2)o1 | 2 | 5765 | -4 | -6 | 5 | 0
O=P(Nc1ccccc1Cl)(c1ccccc1)c1nc2c(s1)CCCC2 (stereo not given) | -2 | 17289* | 8 | 2 | -9 | -3
COCCOC(=O)c1c(C)nc(SCC(=O)Nc2ccc(OC)cc2)c(C#N)c1-c1ccco1 | 4 | 4271 | 0 | 1 | ? | 0
COc1ccc(C(=O)Nn2c(SCC(=O)NCc3ccccc3)nc3ccccc3c2=O)cc1 | -11 | 8897 | 0 | 10 | -2 | 1
O=C(O)Cn1nnnc1-c1ccc(F)cc1 | -2 | 21941* | -3 | -3 | 4 | 3
Cc1nccn1-c1c2c(c(C#N)c3nc4ccccc4n13)CCC2 | . | . | . | -2 | . | .
CSc1ccc(NC(=O)CC(C)=O)cc1 | -2 | 22536* | -1 | -4 | 2 | 0
Cc1ccccc1C(=O)NC1CCN(Cc2ccccc2)CC1 | 1 | 3083 | 2 | 1 | 3 | 0
Cc1cc(=O)oc2cc(OC(=O)CCN3C(=O)c4ccccc4C3=O)ccc12 | -4 | 22230* | 1 | -9 | 2 | 2
Cc1cc(C)c(NC(=O)C2CCCO2)c(C)c1 (stereo not given) | -3 | 5591 | . | 2 | 8 | 1
Cc1ccc(S(=O)(=O)N2CCC(C(=O)NCc3ccncc3)CC2)cc1 | 0 | 21375* | 1 | -4 | 1 | 2
CCc1nnc(NC(=O)C2CCCN(c3nc4ccccc4s3)C2)s1 (stereo not given) | 1 | 19697* | -2 | 1 | -1 | 0
CCCCC(=O)NC(c1ccco1)c1c(O)ccc2ccccc12 (stereo not given) | -2 | 3305 | 0 | -2 | 4 | -1
COC(=O)c1ccc2nc(C)c(C)nc2c1 | -2 | 20620* | -1 | -9 | 0 | ?
C=CCOC(=O)/C(=C/c1cccc2ccccc12)NC(=O)c1ccccc1 | -3 | 9979 | -1 | -4 | -2 | 1
O=C(CSc1cccc[n+]1[O-])C12CC3CC(CC(C3)C1)C2 | -7 | 4628 | 3 | -1 | -18 | 0
CCCCOC(=O)C1=C(C)Nc2ncnn2C1c1ccc(OCC)c(OC)c1 (stereo not given) | -5 | 19529* | 2 | 1 | 0 | 1
COCCNC(=O)c1ccc(CS(=O)(=O)c2cccc(C(F)(F)F)c2)o1 | 0 | 4003 | 0 | 3 | -3 | -5
O=C(NC1CCCCC1)C1CN(S(=O)(=O)c2ccccc2)CCN1S(=O)(=O)c1ccccc1 (stereo not given) | -2 | 24405* | 1 | 6 | -5 | -2
SMILES | Anthrax LF prot | Bead autofluor | SARS 3CLpro inh | BJeLR viability | BoNT F protease | BoNT A protease
COc1ccc(S(=O)(=O)N2c3cc(Cl)ccc3Oc3nc4ccccc4nc32)cc1 | 0 | 3338 | 1 | 74* | 7 | 1
C=CCN1C(=O)C(C)(C)Nc2ccccc21 | 3 | 20000* | -3 | 10 | 1 | ?
O=C(OC1CCN(c2ncc(C(F)(F)F)cc2Cl)CC1)c1ccc(Cl)cc1 | -2 | 24209* | -8 | 0 | -3 | 0
O=C(Nc1c(F)cc(F)cc1Br)C1CCCO1 (stereo not given) | -2 | 25313* | 2 | -7 | -8 | -5
COc1ccc(CN2CC34C=CC(O3)C(C(=O)O)C4C2=O)cc1 (stereo not given) | -9 | 6173 | 3 | 6 | -7 | -1
CCOC(=O)c1sc(NC(=O)CSc2nc3c(cc2C#N)CCCCCC3)c(C#N)c1C | -1 | 17520* | -1 | 14 | -9 | ?
CN(CCCNC(=O)C1CCC(=O)N1Cc1ccccc1Cl)c1ccccc1 (stereo not given) | -1 | 16389* | -1 | -6 | 1 | 1
C=CCN(c1ccccc1Cl)S(=O)(=O)c1cc(C(=O)N2CCCC2)ccc1Cl | 3 | 4395 | 5 | -8 | -4 | 0
COc1ccc(CC(=O)OCC(=O)NC(=O)NC23CC4CC(CC(C4)C2)C3)cc1 | -1 | 24237* | 3 | -8 | -1 | -1
Cc1cccc(NS(=O)(=O)c2ccc(-n3cccn3)cc2)c1C | -2 | 6103 | 6 | -1 | 0 | -1
CN=C1SC(CC(=O)Nc2cccc(C(F)(F)F)c2)C(=O)N1C (stereo not given) | -1 | 16700* | -2 | 10 | -5 | -1
CCN1C(=O)/C(=C\N2CCCCCC2)SC1=S | -1 | 3748 | 0 | 0 | -4 | 0
Cc1cc(C)c2c(n1)sc1c(N3CCN(CCO)CC3)ncnc12 | -7 | 17147* | 1 | 1 | -4 | -4
Cc1ccc(NC(=O)CCc2nnc3ccc(NCc4ccco4)nn23)cc1 | -1 | 5283 | -3 | -6 | 4 | 3
CC(C)NC(=O)COc1ccc(S(=O)(=O)N2CCCC2)cc1 | -10 | 4100 | -1 | -4 | -8 | -2
CCc1ccccc1N1CC(C(=O)Nc2nccs2)CC1=O (stereo not given) | -5 | 3758 | 4 | 8 | -1 | -1
Cc1ccc(C(=O)C(OC(=O)c2cnccn2)c2ccccc2)cc1 (stereo not given) | -1 | 2093 | 1 | 2 | -4 | 0
O=[N+]([O-])c1ccccc1N/N=C\c1ccccc1Cl | -4 | 2411 | -3 | 72* | -12 | -1
CC(Oc1ccc(F)cc1)C(=O)Nc1cc(S(=O)(=O)N2CCOCC2)ccc1N1CCCCC1 (stereo not given) | -2 | ? | . | -3 | -8 | -1
CCN(CC(=O)Nc1c(F)cccc1F)C(=O)C1CCCN(C(=O)c2ccc(Cl)cc2)C1 (stereo not given) | -1 | 5166 | 4 | 10 | 10 | 1
CCCc1cc(C(=O)OC)c(NC(=O)OCC)s1 | -12 | 18061* | 3 | 5 | 11 | ?
CC(OC(=O)Cn1cnc2c1c(=O)n(C)c(=O)n2C)C(=O)NC1(C#N)CCCCC1 (stereo not given) | 4 | 5896 | . | . | 3 | 2
O=S1(=O)CCC(N2CCOCC2)C1 (stereo not given) | -4 | 23902* | 0 | -3 | -4 | ?
COC(=O)C1C(=O)C2=C(CC1C)NC(C)=C(C(=O)OC1CCCC1)C2c1ccc(N(C)C)cc1 (stereo not given) | -1 | 4102 | -8 | . | 8 | 1
CN(c1ccc(C(=O)N2CCN(Cc3ccc4c(c3)OCO4)CC2)cc1)S(=O)(=O)c1ccccc1 | -3 | 23288* | 9 | 5 | 1 | -1
